In the supplement of paper PMC11732987, “Enantioselective OTUD7B fragment discovery through chemoproteomics screening and high-throughput optimisation” (Communications Chemistry, 2025):

Tests used:
Assay in all cases: log2 ratio of Biotin-Ahx-Ub-VS probe labelling (fragment/DMSO); higher = less target engagement (more negative = stronger competition), active = hit call of the paper (q ≤ 0.05, log2 ratio ≤ -1)
Details in all cases: compound concentration: 200 uM; treatment time: 3 h
[1] = target: T1, USP19 (UniProt O94966)
T1 sequence (whole entry): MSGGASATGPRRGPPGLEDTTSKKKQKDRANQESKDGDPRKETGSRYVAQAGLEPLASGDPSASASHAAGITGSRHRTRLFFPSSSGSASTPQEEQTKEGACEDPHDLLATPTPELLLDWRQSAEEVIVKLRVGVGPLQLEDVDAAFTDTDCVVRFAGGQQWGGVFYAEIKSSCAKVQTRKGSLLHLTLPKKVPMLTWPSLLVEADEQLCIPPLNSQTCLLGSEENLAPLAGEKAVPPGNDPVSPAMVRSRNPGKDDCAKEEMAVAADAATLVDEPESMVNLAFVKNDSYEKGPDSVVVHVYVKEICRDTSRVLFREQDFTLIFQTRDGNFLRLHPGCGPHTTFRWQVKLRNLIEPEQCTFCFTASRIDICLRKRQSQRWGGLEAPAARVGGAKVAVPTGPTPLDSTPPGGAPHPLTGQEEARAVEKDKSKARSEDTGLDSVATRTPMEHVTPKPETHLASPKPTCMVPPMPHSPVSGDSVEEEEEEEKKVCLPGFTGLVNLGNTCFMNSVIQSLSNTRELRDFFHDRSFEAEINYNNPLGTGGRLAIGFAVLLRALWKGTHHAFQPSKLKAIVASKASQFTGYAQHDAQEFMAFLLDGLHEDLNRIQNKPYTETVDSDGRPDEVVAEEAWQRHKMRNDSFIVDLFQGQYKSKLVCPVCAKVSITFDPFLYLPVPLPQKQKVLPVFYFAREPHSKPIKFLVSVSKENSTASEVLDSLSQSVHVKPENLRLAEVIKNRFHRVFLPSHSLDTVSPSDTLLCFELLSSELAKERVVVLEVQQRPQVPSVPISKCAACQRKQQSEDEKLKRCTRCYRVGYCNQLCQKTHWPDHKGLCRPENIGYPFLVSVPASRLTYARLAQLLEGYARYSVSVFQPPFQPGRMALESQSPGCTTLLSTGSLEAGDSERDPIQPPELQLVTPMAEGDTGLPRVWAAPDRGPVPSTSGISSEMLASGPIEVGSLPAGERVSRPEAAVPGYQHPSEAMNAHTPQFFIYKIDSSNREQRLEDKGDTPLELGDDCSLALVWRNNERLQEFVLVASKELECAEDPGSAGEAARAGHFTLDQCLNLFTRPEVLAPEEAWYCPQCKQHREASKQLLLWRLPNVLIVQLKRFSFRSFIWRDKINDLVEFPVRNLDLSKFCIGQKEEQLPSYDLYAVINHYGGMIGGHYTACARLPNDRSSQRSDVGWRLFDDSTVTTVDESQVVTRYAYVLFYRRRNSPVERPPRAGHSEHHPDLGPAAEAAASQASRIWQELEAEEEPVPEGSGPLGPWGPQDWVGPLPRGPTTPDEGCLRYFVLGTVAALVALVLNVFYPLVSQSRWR
Outline: (§1)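 HEK293T lysate (495 µg per sample, in Tris/CHAPS/IGEPAL buffer with protease inhibitors) was exposed in triplicate for 3 h to fragment at 200 µM or to vehicle, then to Biotin-Ahx-Ub-VS at 0.5 µM final for 1 h. Labelled DUBs were enriched on NeutrAvidin, digested with LysC and trypsin, and analysed by diaPASEF LC-MS/MS. Spectronaut label-free quantities were normalised to the global median, and values are average log2 ratios of fragment over vehicle from an unpaired t-test. Only proteins with ≥2 unique peptides were used.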

[2] = target: USP24 (UniProt Q9UPU5)
Outline: as §1

[3] = target: T2, USP25 (UniProt Q9UHP3)
T2 sequence (whole entry): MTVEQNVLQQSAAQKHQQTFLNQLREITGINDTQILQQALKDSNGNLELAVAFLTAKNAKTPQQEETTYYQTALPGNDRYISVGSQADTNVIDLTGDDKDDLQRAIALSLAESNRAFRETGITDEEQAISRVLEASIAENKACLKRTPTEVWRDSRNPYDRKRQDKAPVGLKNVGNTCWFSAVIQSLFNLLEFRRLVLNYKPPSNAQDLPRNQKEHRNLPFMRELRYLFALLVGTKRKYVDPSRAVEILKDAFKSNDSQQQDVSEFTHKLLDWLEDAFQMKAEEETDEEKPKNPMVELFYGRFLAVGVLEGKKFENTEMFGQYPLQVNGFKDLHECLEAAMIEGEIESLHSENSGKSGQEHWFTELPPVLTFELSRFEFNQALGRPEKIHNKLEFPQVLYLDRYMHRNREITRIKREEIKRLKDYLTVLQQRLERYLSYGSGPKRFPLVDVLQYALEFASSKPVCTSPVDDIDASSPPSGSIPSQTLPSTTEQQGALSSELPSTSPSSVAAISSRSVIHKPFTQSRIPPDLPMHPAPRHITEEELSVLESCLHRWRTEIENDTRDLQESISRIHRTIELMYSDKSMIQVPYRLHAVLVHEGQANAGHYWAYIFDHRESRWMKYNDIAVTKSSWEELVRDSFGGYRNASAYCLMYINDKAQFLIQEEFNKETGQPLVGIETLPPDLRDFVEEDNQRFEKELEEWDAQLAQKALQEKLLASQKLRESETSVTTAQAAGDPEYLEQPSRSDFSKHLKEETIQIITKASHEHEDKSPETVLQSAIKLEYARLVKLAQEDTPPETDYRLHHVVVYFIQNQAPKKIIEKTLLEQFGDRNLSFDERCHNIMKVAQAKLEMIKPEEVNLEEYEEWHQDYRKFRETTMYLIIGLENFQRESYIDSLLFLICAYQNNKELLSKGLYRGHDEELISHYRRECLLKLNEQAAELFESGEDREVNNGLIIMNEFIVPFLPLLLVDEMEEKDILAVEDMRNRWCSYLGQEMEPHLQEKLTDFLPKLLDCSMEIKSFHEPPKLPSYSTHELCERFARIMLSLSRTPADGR
Outline: as §1

[4] = target: T3, USP28 (UniProt Q96RU2)
T3 sequence (whole entry): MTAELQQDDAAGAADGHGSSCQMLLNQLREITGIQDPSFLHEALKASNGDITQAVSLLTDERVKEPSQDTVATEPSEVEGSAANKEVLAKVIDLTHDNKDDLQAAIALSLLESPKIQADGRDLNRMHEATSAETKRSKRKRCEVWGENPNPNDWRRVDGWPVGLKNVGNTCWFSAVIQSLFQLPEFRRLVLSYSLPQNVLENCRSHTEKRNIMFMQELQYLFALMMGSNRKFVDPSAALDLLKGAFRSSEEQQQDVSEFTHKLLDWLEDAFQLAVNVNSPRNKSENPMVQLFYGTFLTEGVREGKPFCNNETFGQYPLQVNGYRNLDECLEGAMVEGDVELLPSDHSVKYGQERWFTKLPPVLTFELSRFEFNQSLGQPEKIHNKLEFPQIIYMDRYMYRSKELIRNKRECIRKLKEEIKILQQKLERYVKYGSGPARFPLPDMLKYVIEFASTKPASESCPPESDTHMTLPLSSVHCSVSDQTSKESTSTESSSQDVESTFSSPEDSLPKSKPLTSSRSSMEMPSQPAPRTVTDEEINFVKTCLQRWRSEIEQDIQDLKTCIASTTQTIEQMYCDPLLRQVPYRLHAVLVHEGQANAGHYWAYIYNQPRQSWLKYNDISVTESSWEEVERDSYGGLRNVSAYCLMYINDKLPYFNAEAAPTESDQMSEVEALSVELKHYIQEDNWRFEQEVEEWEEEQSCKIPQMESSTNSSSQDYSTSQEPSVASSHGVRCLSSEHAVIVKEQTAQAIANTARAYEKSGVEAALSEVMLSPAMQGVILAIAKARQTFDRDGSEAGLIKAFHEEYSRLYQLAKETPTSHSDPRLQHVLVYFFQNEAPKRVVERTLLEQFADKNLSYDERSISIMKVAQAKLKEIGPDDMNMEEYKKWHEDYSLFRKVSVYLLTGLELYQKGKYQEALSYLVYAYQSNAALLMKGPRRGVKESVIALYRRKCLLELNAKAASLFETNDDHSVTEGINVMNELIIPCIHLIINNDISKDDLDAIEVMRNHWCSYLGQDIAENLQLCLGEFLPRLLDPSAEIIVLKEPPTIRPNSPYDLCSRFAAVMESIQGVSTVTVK
Outline: as §1

Measured: log2 ratio of Biotin-Ahx-Ub-VS probe labelling

USP24, sequence (Q9UPU5 whole entry): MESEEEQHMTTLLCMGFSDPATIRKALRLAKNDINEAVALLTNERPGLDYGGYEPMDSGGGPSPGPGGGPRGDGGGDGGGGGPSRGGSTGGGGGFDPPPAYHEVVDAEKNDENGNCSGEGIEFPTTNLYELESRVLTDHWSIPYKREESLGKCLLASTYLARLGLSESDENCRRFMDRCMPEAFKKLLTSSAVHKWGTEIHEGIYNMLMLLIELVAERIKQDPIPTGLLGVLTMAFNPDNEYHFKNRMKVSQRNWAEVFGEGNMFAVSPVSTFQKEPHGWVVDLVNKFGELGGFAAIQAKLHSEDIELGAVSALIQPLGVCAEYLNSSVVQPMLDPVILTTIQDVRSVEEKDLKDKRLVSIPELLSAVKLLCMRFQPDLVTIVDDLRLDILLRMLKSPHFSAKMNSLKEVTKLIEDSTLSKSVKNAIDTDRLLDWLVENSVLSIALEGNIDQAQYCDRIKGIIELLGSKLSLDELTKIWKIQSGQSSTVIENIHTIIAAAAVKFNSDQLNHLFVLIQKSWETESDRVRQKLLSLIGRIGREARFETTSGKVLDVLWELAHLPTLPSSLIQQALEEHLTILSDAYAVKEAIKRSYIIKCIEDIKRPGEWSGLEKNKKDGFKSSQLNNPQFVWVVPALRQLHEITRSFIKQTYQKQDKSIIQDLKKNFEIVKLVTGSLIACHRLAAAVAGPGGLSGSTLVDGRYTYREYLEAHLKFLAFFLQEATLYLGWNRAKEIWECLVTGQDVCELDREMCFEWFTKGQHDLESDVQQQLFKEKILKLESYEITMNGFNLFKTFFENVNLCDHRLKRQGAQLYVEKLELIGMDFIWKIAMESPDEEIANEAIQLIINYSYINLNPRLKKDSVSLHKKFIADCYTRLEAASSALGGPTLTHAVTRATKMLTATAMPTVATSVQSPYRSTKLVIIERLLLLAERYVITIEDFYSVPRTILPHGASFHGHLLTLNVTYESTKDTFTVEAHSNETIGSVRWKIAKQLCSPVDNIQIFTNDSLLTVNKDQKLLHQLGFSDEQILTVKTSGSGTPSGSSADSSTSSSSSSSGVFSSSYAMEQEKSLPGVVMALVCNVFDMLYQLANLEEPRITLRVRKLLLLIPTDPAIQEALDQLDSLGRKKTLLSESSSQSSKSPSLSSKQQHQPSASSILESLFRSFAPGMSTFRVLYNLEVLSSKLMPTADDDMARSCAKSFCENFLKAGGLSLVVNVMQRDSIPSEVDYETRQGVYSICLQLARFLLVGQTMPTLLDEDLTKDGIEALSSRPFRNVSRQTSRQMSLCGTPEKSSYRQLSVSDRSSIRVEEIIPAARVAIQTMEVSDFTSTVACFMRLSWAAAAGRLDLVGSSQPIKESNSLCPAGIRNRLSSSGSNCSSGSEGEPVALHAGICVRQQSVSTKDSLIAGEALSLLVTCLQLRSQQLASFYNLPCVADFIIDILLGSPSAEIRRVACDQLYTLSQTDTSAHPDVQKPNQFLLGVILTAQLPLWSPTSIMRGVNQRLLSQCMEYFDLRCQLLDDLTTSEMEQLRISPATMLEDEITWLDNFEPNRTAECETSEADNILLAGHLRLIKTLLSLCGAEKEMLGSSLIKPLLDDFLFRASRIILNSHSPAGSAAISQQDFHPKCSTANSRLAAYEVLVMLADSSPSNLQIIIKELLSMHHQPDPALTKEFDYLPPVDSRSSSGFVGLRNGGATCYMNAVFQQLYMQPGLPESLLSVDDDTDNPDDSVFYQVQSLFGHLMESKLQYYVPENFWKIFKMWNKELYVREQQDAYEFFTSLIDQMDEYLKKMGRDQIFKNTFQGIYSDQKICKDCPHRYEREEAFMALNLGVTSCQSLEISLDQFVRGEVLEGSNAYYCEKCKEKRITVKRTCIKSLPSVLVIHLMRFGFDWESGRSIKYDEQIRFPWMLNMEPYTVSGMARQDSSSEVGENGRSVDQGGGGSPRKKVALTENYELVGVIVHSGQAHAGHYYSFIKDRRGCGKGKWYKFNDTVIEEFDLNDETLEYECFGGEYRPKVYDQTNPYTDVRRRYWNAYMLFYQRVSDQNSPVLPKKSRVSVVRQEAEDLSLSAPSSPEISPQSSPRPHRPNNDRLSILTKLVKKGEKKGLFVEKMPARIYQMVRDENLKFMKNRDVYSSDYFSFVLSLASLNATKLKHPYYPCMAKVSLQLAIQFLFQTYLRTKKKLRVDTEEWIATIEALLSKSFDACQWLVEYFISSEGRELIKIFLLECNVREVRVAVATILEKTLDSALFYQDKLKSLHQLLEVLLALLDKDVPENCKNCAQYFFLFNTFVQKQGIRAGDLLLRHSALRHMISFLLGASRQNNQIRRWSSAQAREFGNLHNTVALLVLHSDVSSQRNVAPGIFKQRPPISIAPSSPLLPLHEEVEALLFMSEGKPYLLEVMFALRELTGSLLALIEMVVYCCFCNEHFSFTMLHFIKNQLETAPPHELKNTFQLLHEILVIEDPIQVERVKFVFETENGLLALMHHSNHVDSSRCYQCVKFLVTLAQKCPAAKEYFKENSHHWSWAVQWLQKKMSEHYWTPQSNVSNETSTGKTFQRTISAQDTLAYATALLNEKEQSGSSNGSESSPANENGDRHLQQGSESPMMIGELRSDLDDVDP

O=C(CCl)NCc1ccc2c(c1)OCO2
inactive: [1] -0.272 | [2] -0.3 | [3] -0.0121 | [4] -0.566
